MEP2-GFP yeast: modulators of TOR pathway MEP2-GFP in S. cerevisiae. S. cerevisiae MEP2-GFP strain, flow cytometry GFP, 3 h; 100% = DMSO control level. GFP response vs DMSO, % at 10 µM. hit rate 0.51% among 330,000. AID 2016;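 active = GFP response versus DMSO above a set limit, roughly screen mean plus 3 SD, cut at about 180% in these data; inconclusive = fewer than 70 cells counted for a yeast strain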;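 note: median GFP fluorescence of the barcode-gated MEP2-GFP cells per well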
LAP4-GFP MLPCN: yeast TOR pathway LAP4-GFP modulation; S. cerevisiae LAP4-GFP multiplex, flow cytometry GFP, 3 h; median GFP as percent of DMSO wells; GFP response vs DMSO, % at 10 µM; hit rate 0.34% among 320,000;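 active = GFP response vs DMSO above a set limit, about the screen mean plus 3 SD, cut at about 150% in these data; inconclusive = under 70 cell events counted for the yeast strain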
CIT2 TOR yeast: yeast TOR pathway CIT2-GFP modulation | S. cerevisiae CIT2-GFP strain, flow cytometry, 3 h; 100 means same as DMSO wells | hit rate 0.065% among 320,000 | GFP response vs DMSO, % at 10 µM;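 active = GFP response relative to DMSO above a set limit, near the screen mean plus 3 SD, cut at about 150% in these data; inconclusive = Fewer than 70 cells measured for a yeast strain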;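 note: ratio of well median GFP fluorescence to mean of DMSO wells on the plate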
AGP1-GFP MLPCN: alters AGP1-GFP fluorescence in TOR pathway yeast screen. AID 2066. GFP response vs DMSO, % at 10 µM. hit rate 0.02% among 320,000. S. cerevisiae AGP1-GFP multiplex flow cytometry, 3 h; GFP as percent of DMSO wells;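 active = GFP response relative to DMSO above a set limit, near screen average plus 3 SD, cut at about 150% in these data; inconclusive = fewer than 70 cells counted for the yeast strain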;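 note: median GFP channel fluorescence of the gated AGP1 strain per well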
RPL19A-GFP yeast: yeast TOR pathway RPL19A-GFP modulation. S. cerevisiae RPL19A-GFP strain, flow cytometry, 3 h; hits give low values. percent response vs DMSO, % at 10 µM. hit rate 0.3% among 330,000. AID 2025;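 active = percent response vs DMSO below 50%; inconclusive = fewer than 70 events counted for the yeast strain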;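 note: median channel GFP fluorescence of the barcoded RPL19A-GFP strain; ratio of sample median GFP to plate DMSO average so 100% = DMSO; lower means less RPL19A-GFP as with rapamycin TOR inhibition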
Numbers without * were called inactive; ? = inconclusive; · = no result given; [ ] = dose if it differs, or a comment. An excerpt weighted towards active compounds, which were near 0.92% of everything screened.

SMILES	MEP2-GFP yeast	LAP4-GFP MLPCN	CIT2 TOR yeast	AGP1-GFP MLPCN	RPL19A-GFP yeast
CCOC(=O)C(=Cc1ccc(F)cc1)C(=O)OCC	188*	122	107	25	65
Cc1cc(OCC(=O)NCc2ccccn2)c2c(C)c(Cc3ccccc3)c(=O)oc2c1	99	107	103	101	100
O=C(c1ccc2c(c1)OCO2)N1CCc2ccccc21	294*[may fluoresce violet]	71	?	?	50
CCc1ccccc1NC(=O)C1CCCN(c2nccc(C)n2)C1 (stereo not given)	?	62	?	?	25*[may fluoresce violet]
COc1ccc(C2(CNC(=O)c3ccccc3)CCCC2)cc1OC	614*[may fluoresce violet]	86	?	?	37*[may fluoresce violet]
CN(Cc1ccccc1)S(=O)(=O)c1ccc(OCC(=O)NCc2ccccn2)cc1	103	93	99	105	99
O=C(c1ccc2c(c1)OCO2)N1CCCc2ccccc21	98	122	83	95	85
CCOC(=O)C1(C)/C(=N/Nc2ccccc2Cl)C(=O)C(=O)N1c1ccccc1 (stereo not given)	561*[may fluoresce violet]	106	?	·	41*[may fluoresce violet]
O=C(COc1ccc(-c2nnco2)cc1)Nc1ccc(C(F)(F)F)cc1	101	123	88	110	100
c1ccc(CSc2ccc(-c3ccccn3)nn2)cc1	109	155*	83	93	91
O=Cc1ccc(N2N=C(c3ccccc3)CC2c2ccccc2)cc1 (stereo not given)	208*[may fluoresce violet]	89	?	?	63
CC(=O)Nc1ccc(S(=O)(=O)Nc2cc3c(cc2C(C)=O)OCO3)cc1	466*[may fluoresce violet]	83	?	?	51
Cc1noc(C)c1C(=O)Nc1ccc(F)cc1	97	123	93	110	103
O=[N+]([O-])c1ccc(C2Nc3cccc4cccc(c34)N2)cc1	107	88	109	104	103
CCN1C(=O)/C(=C\c2cccc(OC(=O)c3ccco3)c2)SC1=S	?	77	?	?	47*[may fluoresce violet]
CC1CCN(C(=O)Cn2cc(S(=O)(=O)CC(=O)N3CCOCC3)c3ccccc32)CC1	101	98	107	104	105
Cc1onc(-c2c(Cl)cccc2Cl)c1C(=O)NCCc1ccc(S(N)(=O)=O)cc1	103	89	103	105	100
CCOc1ccccc1C(C(=O)NC1CCCCC1)N(C(=O)c1csnn1)C1CC1 (stereo not given)	369*[may fluoresce violet]	65	?	?	38*[may fluoresce violet]
COc1ccc(NC(=S)NCCCCCC(=O)C[N+](=O)[O-])cc1	119	251*	63	84	88
COc1ccc(Br)cc1/C=N/NC(=O)Cn1nnnc1N	122	336*	84	46	85
COC(=O)C(Cc1ccc(O)cc1)NC(=O)CCc1ccco1 (stereo not given)	?	?	?	?	18*[may fluoresce violet]
Cc1cc(Oc2ccccc2)nc(NCc2ccccc2)n1	104	99	91	99	95
Cc1cccc(NC(=O)Nc2cc(C)on2)c1	242*[may fluoresce violet]	?	?	?	14*[may fluoresce violet]
COc1ccc(CCNC2CC(=O)N(CCc3ccccc3)C2=O)cc1 (stereo not given)	102	95	99	105	100
Cc1ccc(/C=C2\SC(=S)N(CCC(=O)NNC(=O)c3ccc(O)cc3)C2=O)cc1	106	102	101	110	103
SMILES	MEP2-GFP yeast	LAP4-GFP MLPCN	CIT2 TOR yeast	AGP1-GFP MLPCN	RPL19A-GFP yeast
COc1ccc(-c2nnc(SCC(=O)Nc3ccc(C(=O)O)cc3)n2-c2ccc(Cl)cc2)cc1	643*[may fluoresce violet]	92	?	30	39*[may fluoresce violet]
Cc1c(C)c2ccc(OCC(=O)N(C)C)c(C)c2oc1=O	482*[may fluoresce violet]	88	?	?	49*[may fluoresce violet]
CN(O)/C=C1\C(=O)Nc2ccccc21	112	104	108	·	100
Cc1ccccc1OC1CCN(C(=O)C2CCC(=O)N(C3CCCC3)C2)CC1 (stereo not given)	99	156*	100	105	88
Cc1ccc(NC(=O)c2cccc3cccnc23)cc1	603*[may fluoresce violet]	75	?	?	49*[may fluoresce violet]
CCOC(=O)CNC(=O)c1cn(CC(C)C)c(=O)c2cc(OC)c(OC)cc12	248*[may fluoresce violet]	76	?	?	41*[may fluoresce violet]
N#C/C(=C\c1cccc(Oc2ccccc2)c1)C(=O)N1CCOCC1	77	155*	70	86	87
Cc1nn2c(=O)cc(COC(=O)c3c(F)cccc3Cl)nc2s1	92	108	85	97	96
CC(CCc1ccccc1)NC(=O)CN1C(=O)NC2(CCCCC2C)C1=O (stereo not given)	92	87	89	92	92
CC(=O)Oc1ccc2c(=O)c(/C=N/c3cc(=O)[nH]c(=S)[nH]3)coc2c1	903*[may fluoresce violet]	106	?	28	46*[may fluoresce violet]
CC(=O)NCCc1nc2cc(NC(=O)c3cccs3)ccc2n1C	271*[may fluoresce violet]	99	?	50	90
Cc1cc(C)nc(NC(=O)c2ccc(Cl)cc2)n1	109	104	105	107	99
Cc1ncc(CN2CCC(CO)(CCc3ccccc3)CC2)s1	97	106	99	104	98
CCOC(=O)C1=C(c2ccccc2)NC(SCC(=O)Nc2ccc(C)cc2)=C(C#N)C1c1ccco1 (stereo not given)	271*[may fluoresce violet]	89	?	?	19*[may fluoresce violet]
CCOC(=O)C1CCN(c2cc(=O)n(C3CCCCC3)c(=O)[nH]2)CC1	169	90	100	68	98
COC(=O)CNC(=O)C(C)(C)Oc1ccc(Cl)cc1	96	·	97	91	91
COc1cccc(CNC(=O)CCC(=O)N2Cc3cccc(OC)c3Oc3ncccc32)c1OC	146	79	84	17	26*
COc1cccc(C(=O)Nc2ccc(NC(C)=O)cc2)c1	97	92	93	89	91
Clc1ccc(C2=NNC(=NCc3ccccc3)SC2)cc1	222*	85	97	33	94
O=C(N=Nc1c(O)[nH]c2ccccc12)c1ccco1	493*	197*	108	152*	68
COc1ccc(N2CCN(CC(=O)N3c4ccccc4CC3C)CC2)cc1 (stereo not given)	101	99	104	107	104
COC(=O)Cc1n[nH]c(=O)c2ccccc12	299*[may fluoresce violet]	76	?	?	61
O=C(c1c[nH]c2ccccc12)C(Cl)c1ccccc1 (stereo not given)	105	114	87	74	99

Screening data (PubChem)
